Laboratory results from PubChem BioAssay (NCI).
The panel holds about 83,000 compounds, 20% with a hit somewhere; the sample as a whole holds those more often.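 Single-dose data. Exposure time 48 hours. Values below 10 considered active.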 The source made the active and inactive calls.

Legend:
Test in all cases: NCI-60 one-dose screen, 48 h (100 = growth as untreated, 0 = no growth, -100 = all killed)
Details in all cases: 10 µM unless noted
NCI-H23 lung = tested on: NCI-H23 lung
NCI-H226 lung = tested on: NCI-H226 lung
NCI-H322M lung = tested on: NCI-H322M lung
HOP-62 NSCLC = tested on: HOP-62 NSCLC
NCI-H460 lung = tested on: NCI-H460 lung
HOP-92 NSCLC = tested on: HOP-92 NSCLC
NCI-H522 lung = tested on: NCI-H522 lung
A549/ATCC NSCLC = tested on: A549/ATCC NSCLC
786-0 renal = tested on: 786-0 renal
COLO 205 colon = tested on: COLO 205 colon

Measured: growth

COC(=O)[C@]12CCC(C)(C)C[C@H]1[C@H]1/C(=N/OCCc3nn[nH]n3)C[C@@H]3[C@@]4(C)CC[C@H](OC(C)=O)C(C)(C)[C@@H]4CC[C@@]3(C)[C@]1(C)CC2
inactive: NCI-H23 lung 28.4% | NCI-H226 lung 33.3% | NCI-H322M lung 64.6% | HOP-62 NSCLC 34% | HOP-92 NSCLC 49.9% | NCI-H522 lung 38.3% | A549/ATCC NSCLC 36.8% | 786-0 renal 51.9% | COLO 205 colon 41.4%
active: NCI-H460 lung 9.64%

O=c1c2ccccc2n2cnc3ccc(Cl)c1c32
inactive: NCI-H23 lung 86.2% | NCI-H226 lung 93.9% | NCI-H322M lung 90.2% | HOP-62 NSCLC 93.1% | NCI-H460 lung 58.5% | HOP-92 NSCLC 102% | NCI-H522 lung 65.4% | A549/ATCC NSCLC 67.8% | 786-0 renal 73.3% | COLO 205 colon 91.8%

N#CC1=C(N)Oc2c(sc3c(Br)cccc23)C1c1ccc(Cl)cc1 (stereo not given)
active: NCI-H460 lung 8.2% | NCI-H522 lung -26.8% | A549/ATCC NSCLC 1.31% | 786-0 renal 5.59% | COLO 205 colon -42.2%
inactive: NCI-H23 lung 17.2% | NCI-H226 lung 39.7% | NCI-H322M lung 36.1% | HOP-62 NSCLC 14.3% | HOP-92 NSCLC 35.6%

O=C(N/N=C/c1ccc(Cl)cc1)c1[nH]c2ccc(Cl)cc2c1-c1ccccc1
inactive: NCI-H23 lung 42.1% | NCI-H226 lung 10.9% | NCI-H322M lung 37.6% | HOP-62 NSCLC 23.9% | A549/ATCC NSCLC 42.9% | 786-0 renal 22.1%
active: NCI-H460 lung 4.43% | HOP-92 NSCLC -7.26% | NCI-H522 lung -32% | COLO 205 colon -72.4%

COc1ccc(-c2noc(C(=O)O)c2-c2cc(OC)c(OC)c(OC)c2)cc1
inactive: NCI-H23 lung 39.9% | NCI-H226 lung 54.1% | NCI-H322M lung 48.9% | HOP-62 NSCLC 36.6% | NCI-H460 lung 14.8% | HOP-92 NSCLC 54.9% | NCI-H522 lung 17.3% | A549/ATCC NSCLC 43.4% | 786-0 renal 33.1%
active: COLO 205 colon 6.75%

S=c1sc2c(Cl)nc(-c3cccnc3)nc2n1-c1ccccc1
inactive: NCI-H23 lung 17.5% | NCI-H226 lung 85.2% | NCI-H322M lung 61% | HOP-62 NSCLC 27.8% | NCI-H460 lung 57.4% | HOP-92 NSCLC 25.3% | A549/ATCC NSCLC 79.9% | 786-0 renal 35.4% | COLO 205 colon 80%
active: NCI-H522 lung -65.8%

CCCCC1=C(P(=O)(O)O)N[C@H](C(=O)O)CS1
inactive: NCI-H23 lung 97.5% | NCI-H226 lung 95.5% | NCI-H322M lung 73.8% | HOP-62 NSCLC 89.4% | NCI-H460 lung 107% | HOP-92 NSCLC 89.5% | NCI-H522 lung 83.2% | A549/ATCC NSCLC 92% | 786-0 renal 95.1% | COLO 205 colon 108%

CCC(C)N(CCNc1cc(OC)cc2cccnc12)CC(C)C (stereo not given)
inactive: NCI-H23 lung 86.5% | NCI-H226 lung 92.7% | NCI-H322M lung 95.2% | HOP-62 NSCLC 107% | NCI-H460 lung 98% | HOP-92 NSCLC 105% | NCI-H522 lung 82.8% | A549/ATCC NSCLC 102% | 786-0 renal 117% | COLO 205 colon 96.6%

Nc1nc2ccccc2c2c1S(=O)(=O)c1ccc(Cl)cc1C2=O
inactive: NCI-H23 lung 37.9% | NCI-H226 lung 63.1% | NCI-H322M lung 63% | HOP-62 NSCLC 30.2% | NCI-H460 lung 23.5% | A549/ATCC NSCLC 46.8% | 786-0 renal 16.2%
active: HOP-92 NSCLC -25.4% | NCI-H522 lung -73.5% | COLO 205 colon -18%

Cc1ccc(NC(=O)c2sc3nc(C)c(Br)c(C)c3c2N)cc1
active: HOP-92 NSCLC -5.03%
inactive: NCI-H23 lung 73.8% | NCI-H226 lung 47.7% | NCI-H322M lung 51.2% | HOP-62 NSCLC 34.9% | NCI-H460 lung 54.4% | NCI-H522 lung 71.9% | A549/ATCC NSCLC 67.7% | 786-0 renal 30.5% | COLO 205 colon 84.9%

Cc1[nH]c(=O)[nH]c(=O)c1Br
inactive: NCI-H23 lung 97.9% | NCI-H226 lung 108% | NCI-H322M lung 120% | HOP-62 NSCLC 104% | NCI-H460 lung 105% | HOP-92 NSCLC 102% | NCI-H522 lung 111% | A549/ATCC NSCLC 98.2% | 786-0 renal 107% | COLO 205 colon 112%

O=C(CN1CCOCC1)Nc1nc(-c2cc3ccccc3oc2=O)cs1
inactive: NCI-H23 lung 111% | NCI-H226 lung 88.2% | NCI-H322M lung 100% | HOP-62 NSCLC 96.9% | NCI-H460 lung 103% | HOP-92 NSCLC 90.7% | NCI-H522 lung 98.7% | A549/ATCC NSCLC 105% | 786-0 renal 103% | COLO 205 colon 120%

C1CN(SSN2CCOCC2)CCO1
active: NCI-H23 lung 3.63% [100 µM] | HOP-92 NSCLC -0.94% [100 µM] | NCI-H522 lung -53.1% [100 µM] | 786-0 renal -93% [100 µM] | COLO 205 colon -70% [100 µM]
inactive: NCI-H226 lung 26.5% [100 µM] | NCI-H322M lung 59.3% [100 µM] | HOP-62 NSCLC 91.9% [100 µM] | NCI-H460 lung 10.8% [100 µM] | A549/ATCC NSCLC 35.7% [100 µM]

O=C(COc1ccc(-c2nc3cc(Cl)c(Cl)cc3[nH]2)cc1)N=Nc1c(O)[nH]c2ccc(Cl)cc12
inactive: NCI-H23 lung 70.1% | NCI-H226 lung 80.8% | NCI-H322M lung 94.9% | HOP-62 NSCLC 89.9% | NCI-H460 lung 46.4% | HOP-92 NSCLC 77.1% | NCI-H522 lung 97.9% | A549/ATCC NSCLC 75.9% | 786-0 renal 68.7% | COLO 205 colon 56.2%
